Results with a measured potency or affinity are listed apart. Unmarked numbers belong to inactive results.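 The calls were made as follows: active = falling ATP light signal with a fitted half-maximal concentration at most twice the highest valid tested dose; inconclusive = flat fit with moderate signal loss, or poor fit; inactive = the rest.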
Assay: HepG2 hepatoma cell cytotoxicity, dose response, cytotoxicity control, CellTiter-Glo luminescence, dry powder, set 3 (AID 720594)
Details: HepG2 viability, ATP luminescence, 72 h; series mostly up to 26 µM; activity change, negative = cytotoxicity: at the top concentration

| Structure (SMILES) | activity change, negative = cytotoxicity [%] |
| --- | --- |
| CC1CCN(S(=O)(=O)c2ccc(C(=O)Nc3nnc(-c4ccno4)o3)cc2)CC1 | -22.9 |
| Cc1ccc(C(=O)Nc2nc(-c3ccccn3)cs2)cc1S(=O)(=O)N1CCOCC1 | -14.4 |
| O=C(Nc1nc(-c2ccccn2)cs1)c1ccco1 | -7.91 |
| COC(=O)Cc1cc(=O)n(-c2nc3ccccc3[nH]2)[nH]1 | -21.4 |
| Cc1ccc(S(=O)(=O)CCc2nnc(NC(=O)c3ccccc3)s2)cc1 | -8.3 |
| CC1CCN(S(=O)(=O)c2ccc(C(=O)Nc3nnc(-c4ccccn4)o3)cc2)CC1 | -20.6 |
| Cc1ccc(C(=O)Nc2nc(-c3ccccn3)cs2)o1 | -17.6 |
| O=C(CSc1ccc(-c2ccccn2)nn1)NC1CCCCC1 | -18.9 |
| O=C(Nc1nc(-c2ccncc2)cs1)c1ccco1 | -15.6 |
| CC1CCN(S(=O)(=O)c2ccc(C(=O)Nc3nnc(-c4ccco4)o3)cc2)CC1 | -19.9 |
| CC1CC(C)CN(S(=O)(=O)c2ccc(C(=O)Nc3nnc(C4=COCCO4)o3)cc2)C1 (centres undefined) | -19.5 |
| Cc1c(C(=O)N(C)C)sc2nc(-c3ccccn3)[nH]c(=O)c12 | -21 |
| Cc1nnc(NC(=O)c2ccc(S(=O)(=O)N3CCCCC3)cc2)o1 | -22 |
| CC(C)Cc1nnc(NC(=O)c2cccc(S(=O)(=O)N3CCOCC3)c2)s1 | -14.8 |
